Our source for the outcome and AC50 values is PubChem BioAssay (EPA / NIEHS).

Experiment [1] deals with Transcription factor E2F1 (Homo sapiens) (UniProt Q01094). As to the kind of experiment: ATG_E2F_CIS: Attagene CIS-FACTORIAL HepG2 Assay for human E2F Transcription Factor 1 (AID 2282935). The following applies: HepG2 Attagene cis-reporter, E2F reporter RNA transcripts; actives raise or lower the signal. Summed up:
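HepG2 cells transiently transfected with multiplexed cis-element reporter units, dosed for 24 h. Reporter mRNA measured by RT-PCR, 6-FAM primer-extension labeling, HpaI digestion and capillary electrophoresis; bidirectional fit versus DMSO baseline.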

A short description of experiment [2]: ATG_E_Box_CIS: Attagene CIS-FACTORIAL HepG2 Assay for human Enhancer Box (E-box) (AID 2282936). The settings on record: HepG2 E-box cis-reporter transcription, actives raise or lower the signal. The essentials:
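HepG2 cells transiently transfected with multiplexed cis-element reporter units sensing endogenous transcription factor activity; 24 h compound exposure. Reporter mRNA measured by RT-PCR, 6-FAM primer extension, HpaI digestion and capillary electrophoresis; bidirectional fit versus DMSO.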

The nature of experiment [3]: ATG_M_61_CIS: Attagene CIS-FACTORIAL HepG2 Assay for M61 Transcription Factor (Internal Marker) (AID 2282937). The settings on record: HepG2 Attagene CIS-FACTORIAL M61 internal marker reporter; actives raise or lower the signal. The essentials:
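Cells were transfected with reporter units under cis-regulatory promoters, treated with chemicals for 24 h, then lysed for RNA. Reporter transcripts were quantified by RT-PCR and capillary electrophoresis, and activity was fitted bidirectionally against DMSO.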

Experiment [4] in a line: ATG_EGR_CIS: Attagene CIS-FACTORIAL HepG2 Assay for human Early Growth Response 1 (EGR1) (AID 2282938). The settings on record: HepG2 Attagene CIS-FACTORIAL EGR reporter mRNA; actives raise or lower the signal. The essentials:
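Endogenous TF activity in HepG2 liver cells was gauged through cis-promoter reporter constructs transiently transfected. After 24 h dosing, reporter mRNA was quantified by RT-PCR and capillary electrophoresis, and curves fitted in both directions versus DMSO.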

Experiment [5] in a line: ATG_M_19_CIS: Attagene CIS-FACTORIAL HepG2 Assay for M19 Transcription Factor (Internal Marker) (AID 2282939). The settings on record: HepG2 Attagene CIS-FACTORIAL M19 internal marker reporter; actives raise or lower the signal. Summed up: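 Signals come from fluorescence of labelled reporter-specific PCR fragments resolved by capillary electrophoresis, following 24 h treatment of HepG2 cells transfected with cis-promoter reporter units; activity was fitted in both directions relative to DMSO.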

Experiment [6] can be described thus: ATG_ERE_CIS: Attagene CIS-FACTORIAL HepG2 Assay for Estrogen Response Element (ERE) (AID 2282940). The following applies: HepG2 ERE cis-reporter, Attagene RNA transcript; actives raise or lower the signal. The essentials:
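Fluorescence of capillary-separated, FAM-labelled reporter cDNA fragments indicates reporter mRNA levels in HepG2 cells exposed to chemicals for 24 h. Transient transfection with cis-regulated units; data fitted in both directions against DMSO.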

Experiment [7] is described as follows: ATG_Ets_CIS: Attagene CIS-FACTORIAL HepG2 Assay for human Erythroblast Transformation Specific (ETS) (AID 2282941). The following applies: HepG2 ETS cis-reporter transcription, actives raise or lower the signal. Summed up: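 Steps: transfect HepG2 with multiple reporter units; treat compound 24 h; isolate RNA, DNase-treat, reverse-transcribe; PCR-amplify, label with 6-FAM, digest with HpaI; separate by capillary electrophoresis. Activity fitted both directions versus DMSO.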

Experiment [8] has as its target Hepatocyte nuclear factor 3-beta (Homo sapiens) (UniProt Q9Y261). As to the kind of experiment: ATG_FoxA2_CIS: Attagene CIS-FACTORIAL HepG2 Assay for human Forkhead box A2 (FOXA2) (AID 2282942). The following applies: HepG2 cis-reporter transcription factor activity, 24 h; actives raise or lower the signal. Summed up: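 Endogenous transcription factor activity was read in HepG2 cells carrying transiently transfected cis-promoter reporter units. After 24 h dosing, reporter mRNA was quantified by RT-PCR and capillary electrophoresis, and values fitted bidirectionally versus DMSO.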

Experiment [9] in a line: ATG_FoxO_CIS: Attagene CIS-FACTORIAL HepG2 Assay for human Forkhead box O (FoxO) (AID 2282943). The following applies: HepG2 Attagene cis-reporter, FoxO element, mRNA; actives raise or lower the signal. Summed up:
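24 h chemical exposure, HepG2 with transient cis-MRTU transfection. RNA extraction, oligo(dT) RT, reporter-specific PCR, primer-extension labelling, HpaI digestion, CE fragment analysis; bidirectional fit, DMSO baseline.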

Experiment [10] in a line: ATG_GATA_CIS: Attagene CIS-FACTORIAL HepG2 Assay for human GATA Binding Protein (AID 2282944). The following applies: HepG2 GATA cis-element reporter, Attagene multiplex mRNA; actives raise or lower the signal. Summed up: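 After transfecting HepG2 cells with multiple cis-regulated reporter units, chemicals are dosed for 24 h; isolated RNA undergoes RT-PCR and fluorescent labeling before capillary electrophoresis, with activity expressed against DMSO.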

Several values for one entry are separate records, joined by “and”; a condition that tells them apart may be missing. Equal entries are not always repeated. More than one record can exist for a structure, and the calls need not agree. Activity calls are given as the source filed them. The calls were made as follows: active = hit-call score of the fitted dose curve at least 0.9, where 1 is the maximum; inactive = score below 0.9.

Hepatocyte nuclear factor 3-beta (Homo sapiens), sequence (Q9Y261 whole entry, looked up): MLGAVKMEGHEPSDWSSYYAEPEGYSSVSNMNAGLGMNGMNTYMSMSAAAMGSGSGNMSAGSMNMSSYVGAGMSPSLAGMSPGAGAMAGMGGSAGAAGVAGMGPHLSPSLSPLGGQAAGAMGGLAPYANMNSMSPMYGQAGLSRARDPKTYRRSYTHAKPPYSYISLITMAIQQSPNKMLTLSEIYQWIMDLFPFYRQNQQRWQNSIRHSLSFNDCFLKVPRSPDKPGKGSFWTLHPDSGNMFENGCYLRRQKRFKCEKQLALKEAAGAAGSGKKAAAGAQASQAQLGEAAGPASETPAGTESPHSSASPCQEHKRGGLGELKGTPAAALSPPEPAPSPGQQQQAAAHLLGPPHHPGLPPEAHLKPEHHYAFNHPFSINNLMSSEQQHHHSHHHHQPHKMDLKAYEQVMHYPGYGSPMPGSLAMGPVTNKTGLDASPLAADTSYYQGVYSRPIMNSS
Transcription factor E2F1 (Homo sapiens), sequence (Q01094 whole entry, looked up): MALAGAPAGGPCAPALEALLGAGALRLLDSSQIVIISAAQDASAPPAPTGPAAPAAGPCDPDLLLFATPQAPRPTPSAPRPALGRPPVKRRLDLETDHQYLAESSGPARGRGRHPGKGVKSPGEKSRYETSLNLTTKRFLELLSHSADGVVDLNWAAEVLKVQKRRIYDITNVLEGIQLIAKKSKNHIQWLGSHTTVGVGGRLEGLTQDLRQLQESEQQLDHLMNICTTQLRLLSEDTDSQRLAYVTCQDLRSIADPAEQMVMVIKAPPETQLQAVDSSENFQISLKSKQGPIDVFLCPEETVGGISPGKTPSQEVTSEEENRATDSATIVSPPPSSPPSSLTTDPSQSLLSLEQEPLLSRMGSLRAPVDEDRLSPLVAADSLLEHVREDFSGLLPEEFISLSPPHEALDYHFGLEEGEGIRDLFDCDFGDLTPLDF

`COc1nn(CSP(=S)(OC)OC)c(=O)s1`: the call in [1], in experiment [2], in experiment [3], in experiment [4], in experiment [5] and in [7] was inactive. Also, the compound was classed as inactive in experiment [8], in experiment [9] and in experiment [10]. Also, in [6], the AC50 is 24.8 µM (active).
Consider `CNC(=O)CSP(=S)(OC)OC`, for which the compound was classed as inactive in experiment [1], in experiment [2], in experiment [3], in experiment [4], in [5] and in experiment [6]. Further, the compound was called inactive in [7], in experiment [8], in experiment [9] and in experiment [10].
For the compound `COC(=O)c1ccccc1S(=O)(=O)NC(=O)N(C)c1nc(C)nc(OC)n1`, the compound was called inactive in experiment [1], in experiment [2], in [3], in experiment [4], in experiment [5] and in experiment [6]. Besides, the call in [7], in [8], in [9] and in [10] was inactive.
Regarding `C[C@H]1[C@H](c2ccc(Cl)cc2)SC(=O)N1C(=O)NC1CCCCC1`, the AC50 was 20.9 µM (active) in [1] and 15.4 µM (active) in [4]. Also, the result in [2], in experiment [3], in experiment [5], in experiment [6], in experiment [7] and in experiment [8] was inactive. The compound was classed as inactive in experiment [9] and in experiment [10].
As to `C#CCN1C(=O)COc2cc(F)c(N3C(=O)C4=C(CCCC4)C3=O)cc21`, the result in experiment [1], in [2], in experiment [3], in [4], in experiment [5] and in experiment [6] was inactive. In addition, the compound was called inactive in experiment [7], in experiment [8], in experiment [9] and in [10].
On to `O=[N+]([O-])c1c(Cl)c(Cl)c(Cl)c(Cl)c1Cl`, for which the outcome in [1], in experiment [2], in experiment [3], in [5], in experiment [7] and in [8] was inactive. In addition, the call in experiment [9] and in [10] was inactive. Besides, the AC50 in [4] was 90.8 µM (active); in experiment [6], 12.9 µM (active).
Regarding `CN1CSC(=S)N(C)C1`, the call in experiment [1], in experiment [2], in experiment [3], in experiment [4], in experiment [5] and in experiment [6] was inactive. Besides, the compound was classed as inactive in experiment [7], in [8], in experiment [9] and in experiment [10].
For the compound `Oc1ccc(Cl)cc1Cc1ccccc1`, the compound was classed as inactive in experiment [1], in experiment [2], in experiment [3], in [4], in [5] and in [7]. The compound was called inactive in [8], in experiment [9] and in experiment [10]. Besides, the AC50 is 11.1 µM (active) in experiment [2]; 14.9 µM (active) in [4]; 16.3 µM (active) in [7]; 20.4 µM (active) in experiment [9]; 20.2 µM (active) in [10].
On to `CC(C)(C)C(O)/C(=C\c1ccc(Cl)cc1Cl)n1cncn1` (configuration not stated), for which the result in experiment [1], in experiment [2], in experiment [3], in [4], in experiment [5] and in [6] was inactive. The outcome in experiment [7], in experiment [8], in experiment [9] and in [10] was inactive.
Consider `Oc1cc(Cl)ccc1Oc1ccc(Cl)cc1Cl`, for which the result in experiment [1], in [2], in experiment [3], in [4], in experiment [5] and in [7] was inactive. The call in [8], in experiment [9] and in [10] was inactive. Moreover, the concentration at half-maximal activity (AC50) in experiment [2] was 13.4 µM (active); in [4], 11.3 µM (active) [middle of 4 runs]; in [7] it was 7.09 µM (active) and 17.9 µM (active) and 5.97 µM (active); in experiment [10], 5.97 µM (active).
Regarding `CC1(C)C(C=C(Cl)Cl)C1C(=O)OC(C#N)c1ccc(F)c(Oc2ccccc2)c1` (configuration not stated), the call in [1], in [2], in experiment [3], in experiment [4], in experiment [5] and in experiment [6] was inactive. Further, the compound was classed as inactive in [7], in experiment [8], in [9] and in [10].
For `O=C(NC(=O)c1c(F)cccc1F)Nc1ccc(OC(F)(F)C(F)OC(F)(F)F)c(Cl)c1` (configuration not stated), the call in experiment [1], in experiment [2], in [3], in [4], in experiment [5] and in [6] was inactive. For the same compound, the call in [7], in [8], in [9] and in experiment [10] was inactive.
